# Pf growth 48h: P. falciparum growth inhibition at 48 hours (one generation) | P. falciparum luciferase growth in erythrocytes, 48 h | Potency, µM (titrated, usually from 28.7 µM), without a hit: at the highest dose activity change, negative = inhibition, hits mostly inhibitors | 310,000 compounds, 5.9% hits | AID 504832; further: potency means the concentration at half of the fitted maximal effect; on the % scale 0 is the no-effect control and ±100 the full control effect
#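 Erythrocytes infected with P. falciparum carrying an integrated firefly luciferase reporter (2% hematocrit, 0.1% parasitemia final) were exposed to compounds in RPMI 1640 with 0.5% Albumax at 37 C, 5% CO2. Growth inhibition was scored as reduced luminescence.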
# Shiga toxin inh: blocks Shiga toxin action in Vero cells; Vero cells, Shiga toxin protein synthesis inhibition reporter; inhibition, % at 38.7 µM; 290,000 compounds, 9.2% hits; AID 2315; in the data active means inhibition mostly above about 28%, no sharp cut-off; inactive means mostly below about 43%; further: 0% is about no effect
# HCV inh: blocks hepatitis C virus | Huh7.5.1 HCVcc-Cre infection, luciferase reporter, 44 h | AID 651820 | Potency, µM (highest dose often 41.8 µM), for the others: at the highest dose activity change, negative = inhibition, actives largely listed as inhibitors | 340,000 compounds, 3.4% hits; further: potency means the concentration at half of the fitted maximal effect; on the % scale 0 is the no-effect control and ±100 the full control effect
#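 Reporter virus HCVcc-Cre (~0.5 moi) infects cells exposed to compound; seeding density 1,000 cells/well with 4 h settling beforehand. Luminescence, 15 sec read, taken 44 h post-infection following a 15 min RT substrate incubation.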
# HCMV antiviral: blocks human cytomegalovirus replication; HFF cells, HCMV-luciferase reporter, 72 h; hits give low values; activity change, negative = inhibition, % at 57.5 µM; 410,000 compounds, 4.5% hits; AID 1259415; in the data active means activity change below about -60%; inconclusive means no clear call, values can overlap the other calls; inactive means above about -39%; further: on the % scale 0 is the no-effect control and ±100 the full control effect
#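 Two compound doses tested in HFFs infected with HCMV-luciferase, MOI 1 PFU/cell, 72 h at 37C. Lysate luminescence read with OneGlo; data normalized against buffer-only and 10uM Salinomycin inhibitor controls.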
# Pf growth 96h: inhibits malaria parasite growth, 96 h; P. falciparum luciferase reporter growth, 96 h; Potency, µM (titrated, usually from 28.7 µM), without a hit: at the highest dose activity change, negative = inhibition, hits mostly inhibitors; 320,000 compounds, 6.9% hits; further: potency means the concentration at half of the fitted maximal effect; on the % scale 0 is the no-effect control and ±100 the full control effect
#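 P. falciparum expressing integrated firefly luciferase, in erythrocytes at 2% hematocrit, 0.05% parasitemia, incubated with compounds 96 h at 37 C, 5% CO2. Growth inhibition read as loss of luminescence; two-generation exposure targets delayed-death apicoplast inhibitors.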
# CHX counter: affects cycloheximide protein synthesis inhibition readout, counter-screen | cell reporter, cycloheximide protein synthesis inhibition counterscreen | max response, % | 300,000 compounds, 12% hits; in the data active means max response mostly above about 13%, no sharp cut-off; inactive means mostly below about 14%; further: read at 38.3 µM for the half of the compounds with a filed dose; 0% is about no effect
# Numbers without * were called inactive; ? = inconclusive; / = no result shown; [ ] = another dose, or the depositor's remark. Only some compounds are listed: those with a hit (about 21% of all), similar ones and a draw of the others. Unless noted, the call rests on the fitted dose curve; in most records, active means well fitted inhibition curve with a large enough effect; inconclusive means small, poorly fitted or top-dose-only effect, or another doubt; inactive means no such curve, though single readings can be large or run the other way.
SMILES,Pf growth 48h,Shiga toxin inh,HCV inh,HCMV antiviral,Pf growth 96h,CHX counter
FC(F)(F)Oc1ccccc1C(c1nnnn1C1CCCC1)N1CCN(C/C=C/c2ccccc2)CC1 (stereo not given),/,/,/,-19.8,/,/
O=C(NNC(=S)Nc1ccc(Cl)cc1)c1cccs1,77.9%,99.9*,23.2%,?,-1.3%,38.3*
CCC(=O)Nc1ccc(NC(=O)c2c(C)nc3ccccn23)cc1,25.1%,10.4,14.2%,-14.1,74.3%,-3.9
CCc1ccc(NC(=O)Cc2ccc(-n3cccc3)cc2)cc1,20.1%,-1.7,7.4%,-11.2,2.08µM*,-5.9
Cc1nc(SCc2ccccc2Cl)c(C#N)c(C)c1C,/,/,/,-39.7,/,/
Cc1cc(NC(=O)COC(=O)C2CC2)ccc1Br,-7.0%,/,0.2%,25.4,-2.0%,/
Cc1cc2nc3c(nc2cc1C)CCCC3,95.8%,108.3*,-27.0%,77.7,48.4%,58.7*
C=CCN1C(=O)CSc2ccc(C(=O)NCc3cccs3)cc21,7.0%,8.9,-12.3%,4.8,?,-2.1
C[C@@H]1CN([C@H](C)CO)C(=O)c2cc(NC(=O)c3ccncc3)ccc2O[C@@H]1CN(C)C(=O)Nc1ccccc1,/,/,20.4%,-3.5,/,/
CC(=O)Nc1ccc(N(C(=O)CNC(=O)c2ccco2)C(C(=O)NC2CCCC2)c2ccco2)cc1 (stereo not given),12.0%,20.9,12.5%,14.4,8.9%,-2.0
O=[N+]([O-])c1ccccc1N/N=C/c1cccc(O)c1O,217.5%,115.2*,-27.8%,1.0,442.0%,29.8*
COc1ccccc1NCC(=O)n1nc(C)cc1C,0.0%,5.0,5.3%,-19.2,-9.7%,5.6
COc1ccc(-c2c[n+](CC(=O)c3ccccc3)c3n2CCCCC3)cc1,?,14.1,?,?,?,-3.0
CS(=O)(=O)c1ccc2nc(NC(=O)c3ccc(N4C(=O)CCC4=O)cc3)sc2c1,-1.2%,4.9,0.2%,/,16.5%,1.1
O=C(NCc1ccco1)C1CCN(S(=O)(=O)c2cccc([N+](=O)[O-])c2)CC1,9.28µM*,-4.9,-5.7%,4.9,-10.0%,-1.8
O=C(O)c1ccccc1C(=O)Nc1ccccc1,15.0%,-1.8,13.3%,41.7,/,6.0
COc1ccc(OC)c(NC(=S)NN2CCOCC2)c1,25.8%,-2.8,20.3%,-102.3*,30.4%,2.3
CC(=O)Nc1ccc(S(=O)(=O)Nc2ccc(Cl)cn2)cc1,9.0%,/,-16.4%,-0.9,?,-2.9
COc1cc(/C=N/NC(=O)c2ccc3ccccc3c2)ccc1Oc1ccc([N+](=O)[O-])cn1,-18.8%,5.0,3.55µM*,?,-13.5%,-2.1
Oc1oc(-c2ccco2)nc1C=Nc1ccccc1,11.7%,98.6*,-12.0%,-8.6,17.7%,19.4*
CNC(=S)N(Cc1ccc(OC)cc1)C1CC(=O)N(c2ccc(Cl)cc2)C1=O (stereo not given),?,-14.7,-16.6%,-29.7,0.928µM*,0.5
O=[N+]([O-])c1ccccc1C=NNc1ccccc1,/,/,-11.1%,-7.5,/,/
CCC(=O)Nc1c(S(=O)(=O)c2ccccc2)c2nc3ccccc3nc2n1C(C)c1ccccc1 (stereo not given),11.7µM*,-13.8,?,/,11.7µM*,-2.2
CCN(CC)S(=O)(=O)c1cccc(NC(=O)CNc2cccc(S(=O)(=O)N3CCCC3)c2)c1,?,-10.1,2.51µM*,-88.3*,?,-1.8
Fc1ccccc1OCCCCSc1ncccn1,33.2%,22.2,8.4%,30.4,141.3%,27.4*
SMILES,Pf growth 48h,Shiga toxin inh,HCV inh,HCMV antiviral,Pf growth 96h,CHX counter
CCOC(=O)C1CCN(Cc2ccccn2)CC1,8.6%,-0.9,/,/,10.4µM*,-2.0
COc1cc(CC(=O)Nc2ccccc2N2CCCCC2)cc(OC)c1OC,?,-22.1,-10.6%,-34.8,?,-0.8
CN(C)/C=C/C(=O)c1ccc(F)cc1,-4.3%,98.8,2.3%,42.5,93.1%,21.4*
O=C(Nc1nc2ccccc2s1)c1cc(-c2ccccc2)nn1-c1ccccc1,32.5%,23.9*,?,-74.8*,?,25.6*
Fc1ccccc1CSc1nc2ccccc2[nH]1,/,86.1*,-0.5%,65.8,236.6%,53.6*
C[C@H](O)[C@@H]1C(=O)N2C(C(=O)O)=C(SCCN=CN)C[C@@H]12,-2.2%[12.8 µM],/,/,/,-13.8%[12.8 µM],/
COc1ccc(CCNC(=O)c2cc3c(=O)n(C)c4ccccc4c3n2C)cc1OC,?,-5.0,19.5%,20.6,?,-2.5
CCN1C(=O)c2cccc3c(S(=O)(=O)NCc4cccnc4)ccc1c23,?,-4.9,?,177.8,/,-3.0
S=C(Nc1ccc(Cl)cc1)Nc1ccc2c(c1)OCCO2,60.2%,58.5*,-17.2%,-1.9,76.9%,38.6*
Cc1ccc(N=C2NC(=O)/C(=C\c3ccco3)S2)cc1,?,45.9*,-2.9%,-23.5,?,28.3*
COC(=O)c1cc(NC(=O)C2COc3ccccc3O2)ccc1Cl (stereo not given),?,53.3*,-4.0%,6.4,?,20.5*
COC(=O)c1sc(-c2ccccc2)cc1NC(=O)c1cccc(Cl)c1,/,/,/,7.1,/,/
Cc1nc(C/C(=N\N)c2ccc(O)cc2O)cs1,?,63.9,23.5%,-29.6,-12.0%,24.5*
CCOc1ccc(NC(=O)CSc2nnc(C)n2CC)cc1,12.3%,-5.4,24.4%,-3.4,-6.6%,-1.4
CC[C@H](C)[C@@H](NC(=O)O[C@@H]1C(=O)c2cc(OC)ccc2O[C@H]1c1ccc(OC)c(Br)c1)C(=O)OC,13.9%,-10.5,?,/,-5.1%,5.9
N#C/C(=C\c1ccc([N+](=O)[O-])cc1)C(=O)Nc1ccccc1O,-13.6%,39.5,-11.2%,171.1,?,30.6*
CC(=O)c1cc(C(=O)N2CCCC(C(=O)c3ccc(Cl)cc3)C2)cs1 (stereo not given),35.2%,17.7,/,-1.8,?,4.3
COc1ccc(-c2c[n+]3c(n2-c2c(C)n(C)n(-c4ccccc4)c2=O)CCCCC3)cc1,?,6.1,15.8%,1.5,14.1%,5.8
Fc1cccc(CNc2ncnc3cc(Cl)ccc23)c1F,/,-4.5,7.08µM*,?,?,-3.7
Cc1c(/C=N\NC(=O)c2cccc(F)c2)cnn1C,25.4%,92.1*,31.5%,1.7,7.2%,44.8*
CN(C(=O)c1ccc(NC(=O)Cc2cccc(NC(=O)C3CCCN(C(=O)C4CCC4)C3)c2)cc1)C1CCCC1 (stereo not given),11.7µM*,/,-7.0%,-29.3,?,/
O=C(NCCCNC(=O)c1ccco1)c1cccc(F)c1,1.4%,-19.3,-0.9%,51.4,14.7%,3.2

# From PubChem
